Measured values as given in PubChem BioAssay (NCATS).
Inconclusive results are not listed. Activity calls are given as the source filed them. Calls follow the shape of the dose curve; as a rule, active = well fitted curve in the direction sought with a large enough effect; inconclusive = small, poorly fitted or top-dose-only effect, or another doubt; inactive = no such curve, though single readings can be large; an effect the other way counts as inactive or inconclusive.

Assays:
CRL-7250 = normal cell line; experiment: Cytotoxic Profiling of Annotated Libraries Using Quantitative High-Throughput Screening (AID 1296008); conditions: Five cell lines viability, CellTiter-Glo ATP luminescence, 48-72 h; max response: stronger effect = lower value; also: nearly all actives have a fitted effect of over 60% in size
Outline: (§1)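 Compounds were pin-transferred onto cells and incubated 48 or 72 hr at 37 degree Celsius, 95% humidity. CellTiter-Glo was added, plates sat 10 min at room temperature, then ATP-coupled luminescence was imaged as the viability read-out.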

HaCat [1] = experiment: as above; conditions: Five cell lines viability, CellTiter-Glo ATP luminescence, 48-72 h; max response: stronger effect = lower value
Outline: as §1

KB-3-1 = experiment: as above; conditions: Five cell lines viability, CellTiter-Glo ATP luminescence, 48-72 h; max response: stronger effect = lower value
Outline: as §1

NIH3T3 [2] = experiment: as above; conditions: Five cell lines viability, CellTiter-Glo ATP luminescence, 48-72 h; max response: stronger effect = lower value
Outline: as §1

HACAT [3] = experiment: qHTS assay to identify novel small-molecules to repurpose for Merkel cell carcinoma treatment (AID 1296009); conditions: MCC and control cell lines, CellTiter-Glo viability, 72 h; at 44.8 µM (top of the series) unless noted; also: nearly all actives have a fitted effect of over 60% in size; also: potency is read from the fitted curve at half-maximal effect
Outline: (§2)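 Luminescence from CellTiter-Glo, read 10 min after addition at room temperature, reported viability following a 72 hr, 37 degree celsius treatment with NPC or MIPE compounds in titration; values normalized to plate controls.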

MCC-13 = experiment: as above; conditions: MCC and control cell lines, CellTiter-Glo viability, 72 h; series mostly up to 46 µM
Outline: as §2

MCC-26 = experiment: as above; conditions: MCC and control cell lines, CellTiter-Glo viability, 72 h; series mostly up to 46 µM
Outline: as §2

C33A = experiment: Primary qHTS to identify gynecologic anti-cancer compounds using libraries of approved drugs and bioactive compounds (AID 1345084); conditions: Gynecologic cancer cell panel viability, ATPlite luminescence, 48 h; series mostly up to 57.5 µM; also: nearly all actives have a fitted effect of over 55% in size
Outline: (§3)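 Cell viability after 48 h drug treatment, ATPlite luminescence readout; five doses.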

CASKI = experiment: as above; conditions: Gynecologic cancer cell panel viability, ATPlite luminescence, 48 h; series mostly up to 57.5 µM
Outline: as §3

Es-2 = experiment: as above; conditions: Gynecologic cancer cell panel viability, ATPlite luminescence, 48 h; series mostly up to 57.5 µM
Outline: as §3

HeLa = experiment: as above; conditions: Gynecologic cancer cell panel viability, ATPlite luminescence, 48 h; series mostly up to 57.5 µM
Outline: as §3

Hek293T [4] = experiment: as above; conditions: Gynecologic cancer cell panel viability, ATPlite luminescence, 48 h, control line for the selectivity index; series mostly up to 57.5 µM
Outline: as §3

HEK293 = experiment: Cytotoxic Profiling of Annotated Libraries Using Quantitative High-Throughput Screening (AID 1296008); conditions: Five cell lines viability, CellTiter-Glo ATP luminescence, 48-72 h; max response: stronger effect = lower value; also: nearly all actives have a fitted effect of over 60% in size
Outline: as §1

MKL-2 = experiment: qHTS assay to identify novel small-molecules to repurpose for Merkel cell carcinoma treatment (AID 1296009); conditions: MCC and control cell lines, CellTiter-Glo viability, 72 h; series mostly up to 46 µM; also: nearly all actives have a fitted effect of over 60% in size; also: potency is read from the fitted curve at half-maximal effect
Outline: as §2

UISO = experiment: as above; conditions: MCC and control cell lines, CellTiter-Glo viability, 72 h; series mostly up to 46 µM
Outline: as §2

WaGa = experiment: as above; conditions: MCC and control cell lines, CellTiter-Glo viability, 72 h; series mostly up to 46 µM
Outline: as §2

CAOV3 = experiment: Primary qHTS to identify gynecologic anti-cancer compounds using libraries of approved drugs and bioactive compounds (AID 1345084); conditions: Gynecologic cancer cell panel viability, ATPlite luminescence, 48 h; series mostly up to 57.5 µM; also: nearly all actives have a fitted effect of over 55% in size
Outline: as §3

MKL-1 = experiment: qHTS assay to identify novel small-molecules to repurpose for Merkel cell carcinoma treatment (AID 1296009); conditions: MCC and control cell lines, CellTiter-Glo viability, 72 h; series mostly up to 46 µM; also: nearly all actives have a fitted effect of over 60% in size; also: potency is read from the fitted curve at half-maximal effect
Outline: as §2

HEK293T [5] = experiment: as above; conditions: MCC and control cell lines, CellTiter-Glo viability, 72 h; at 44.8 µM (top of the series) unless noted
Outline: as §2

NIH3T3 [6] = experiment: as above; conditions: MCC and control cell lines, CellTiter-Glo viability, 72 h; at 44.8 µM (top of the series) unless noted
Outline: as §2
% is scaled to controls: 0 for no effect and ±100 for the full control effect.

CCC(=O)c1ccc2c(c1)N(CCCN(C)C)c1ccccc1S2
inactive: max response (CRL-7250) -1.9% | outcome (HaCat [1]) | max response (KB-3-1) -0.0737% | max response (NIH3T3 [2]) -21.3% | outcome (HACAT [3]) | Potency (MCC-13) | Potency (MCC-26) | Potency (C33A) | Potency (CASKI) | Potency (Es-2) | Potency (HeLa) | Potency (Hek293T [4])

CCO/C([O-])=N/c1c[n+](N2CCOCC2)no1
inactive: outcome (CRL-7250) | max response (HEK293) -1.87% | max response (NIH3T3 [2]) -0.944% | Potency (MCC-13) | Potency (MCC-26) | Potency (MKL-2) | Potency (UISO) | Potency (WaGa) | Potency (C33A) | Potency (CAOV3) | Potency (CASKI) | Potency (Es-2) | Potency (HeLa) | Potency (Hek293T [4])

C[C@]12CCC(=O)C=C1CC[C@@H]1[C@@H]2CC[C@@]2(C)[C@H]1CC[C@]2(O)C(=O)CO
inactive: max response (CRL-7250) -9.98% | max response (HaCat [1]) -3.7% | max response (NIH3T3 [2]) -17.4% | Potency (MCC-13) | Potency (MCC-26) | Potency (MKL-1) | Potency (MKL-2) | Potency (UISO) | Potency (WaGa) | Potency (C33A) | Potency (CAOV3) | Potency (CASKI) | Potency (Es-2) | Potency (HeLa) | Potency (Hek293T [4])

CN1CCN(C2=Nc3ccccc3Oc3ccc(Cl)cc32)CC1
inactive: outcome (CRL-7250) | max response (HaCat [1]) -5.97% | max response (KB-3-1) 6.07% | max response (NIH3T3 [2]) -11% | Potency (MCC-13) | Potency (MCC-26) | Potency (MKL-1) | Potency (UISO) | Potency (WaGa) | Potency (C33A) | Potency (CAOV3) | Potency (CASKI) | Potency (Es-2) | Potency (HeLa) | Potency (Hek293T [4])

CN(C)CC/C=C1\c2ccccc2COc2ccccc21
inactive: max response (CRL-7250) -15.2% | outcome (HaCat [1]) | max response (NIH3T3 [2]) 0.829% | outcome (HACAT [3]) | Potency (MCC-13) | Potency (MCC-26) | Potency (MKL-1) | Potency (UISO) | Potency (WaGa) | Potency (C33A) | Potency (CAOV3) | Potency (Es-2) | Potency (Hek293T [4])

CNCCC(Oc1ccccc1OC)c1ccccc1 (configuration not stated)
inactive: max response (CRL-7250) -0.295% | max response (HaCat [1]) 1.07% | max response (KB-3-1) 0.271% | max response (NIH3T3 [2]) -6.28% | Potency (MCC-13) | Potency (MCC-26) | Potency (MKL-2) | Potency (UISO) | Potency (WaGa) | Potency (C33A) | Potency (CASKI) | Potency (Es-2) | Potency (HeLa) | Potency (Hek293T [4])

CCn1nc(C(=O)O)c(=O)c2cc3c(cc21)OCO3
inactive: outcome (HEK293T [5]) | Potency (MCC-13) | Potency (MCC-26) | Potency (MKL-1) | Potency (MKL-2) | Potency (UISO) | Potency (WaGa) | Potency (C33A) | Potency (CAOV3) | Potency (CASKI) | Potency (Es-2) | Potency (HeLa) | Potency (Hek293T [4])

CN1CCN(CC(=O)N2c3ccccc3C(=O)Nc3cccnc32)CC1
inactive: outcome (HACAT [3]) inactive [at 4.96 µM] | activity change, negative = cytotoxicity (MCC-13) 8.41% [at 4.84 µM] | activity change, negative = cytotoxicity (MCC-26) 1.14% [at 4.84 µM] | activity change, negative = cytotoxicity (MKL-1) -1.15% [at 4.84 µM] | activity change, negative = cytotoxicity (MKL-2) 15.9% [at 4.84 µM] | activity change, negative = cytotoxicity (UISO) 0.833% [at 4.84 µM] | activity change, negative = cytotoxicity (WaGa) 4.82% [at 4.84 µM] | activity change, negative = cytotoxicity (C33A) -17.4% [at 6.55 µM] | activity change, negative = cytotoxicity (CAOV3) 6.09% [at 6.55 µM] | activity change, negative = cytotoxicity (CASKI) 7.9% [at 6.55 µM] | activity change, negative = cytotoxicity (Es-2) 2.19% [at 6.55 µM] | activity change, negative = cytotoxicity (HeLa) 1.94% [at 6.55 µM] | activity change, negative = cytotoxicity (Hek293T [4]) 3.74% [at 6.55 µM]

Cc1nc2ccccn2c(=O)c1CCN1CCC(C(=O)c2ccc(F)cc2)CC1
inactive: max response (HaCat [1]) -15.4% | max response (NIH3T3 [2]) -5.4% | Potency (MCC-13) | Potency (MCC-26) | Potency (MKL-2) | Potency (UISO) | Potency (C33A) | Potency (CAOV3) | Potency (CASKI) | Potency (Es-2) | Potency (HeLa) | Potency (Hek293T [4])

CN(C)CCCN1c2ccccc2Sc2ccc(C(F)(F)F)cc21
active: Potency (MKL-2) 13.3 µM | Potency (WaGa) 26.6 µM
inactive: Potency (MCC-26) | Potency (HeLa)

CN(C)CC[C@@H](c1ccc(Br)cc1)c1ccccn1
inactive: outcome (HACAT [3]) | Potency (MCC-13) | Potency (MCC-26) | Potency (MKL-2) | Potency (UISO) | Potency (WaGa) | Potency (C33A) | Potency (CAOV3) | Potency (CASKI) | Potency (Es-2) | Potency (HeLa) | Potency (Hek293T [4])

COCCc1ccc(OCC(O)CNC(C)C)cc1 (configuration not stated)
inactive: outcome (HACAT [3]) | outcome (HEK293T [5]) | Potency (MCC-13) | Potency (MCC-26) | Potency (MKL-1) | Potency (MKL-2) | outcome (NIH3T3 [6]) | Potency (UISO) | Potency (WaGa) | Potency (C33A) | Potency (CAOV3) | Potency (CASKI) | Potency (Es-2) | Potency (HeLa) | Potency (Hek293T [4])
